Shown are actives, neighbours in structure and some others; about 3.9% of the full set was active somewhere.
HSF1 inhib: HSF1 inhibition. NIH3T3-HGL HSE-luciferase, MG132-induced, luminescence 8 h; stronger effect = lower value. activity change, negative = inhibition, % at 7.5 µM (by protocol). 300,000 tested, 0.77% active. AID 2098;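 active = more than half of replicate wells show activity change below -50%, luminescence cut by over half; inconclusive = some wells, but at most half, below -50%; inactive = no replicate well below -50%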;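 note: luciferase reports HSF-1 transcriptional activity via heat shock element; 0% = median of DMSO wells and -100% = zero luminescence signal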
HSF1 activator: increases HSF-1 driven luciferase reporter signal | NIH3T3-HGL HSF-1 luciferase reporter, MG132, 8 h; 100% = twice DMSO control signal | activation, % at 9 µM | 300,000 tested, 1.7% active | AID 504408;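 active = mean replicate activation of at least 50% with a set share of replicates each reaching 50%; inconclusive = only one of those two conditions met; inactive = mean below 50% and too few replicates reaching it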;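 note: 0% = median of the neutral control wells and 100% = twice that signal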
MITF TRPM1 HTS: increases MITF-driven TRPM1 promoter luciferase signal; 300,000 tested, 0.75% active; AID 588334; SK-MEL-5 TRPM1-promoter luciferase, 24 h; % of positive control, neutral wells = 0; activation, % at 12.5 µM;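 active = mean activation of at least 80% with every replicate also reaching 80%; inconclusive = mean reaches 80% but some replicate falls short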;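 note: 0% = neutral control wells and 100% = parthenolide positive control wells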
Wnt bcat act: activates Wnt/beta-catenin signaling in a reporter cell assay | activator, plate reader | activation, % at 9.35 µM | 300,000 tested, 1.2% active; in the data active = activation above about 30%, passing the limit was not always enough; inconclusive = no clear call, values can overlap the other calls;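 note: 0% = neutral control wells and 100% = positive control wells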
esBAF inh: inhibitors of esBAF chromatin remodeling in mouse ES cells; Bmi1-luciferase knock-in reporter, 24 h; 100% = twice the neutral-well signal; reporter increase, % at 12.5 µM; 350,000 tested, 2% active; AID 602393; in the data active = activation above about 40%; inconclusive = no clear call, values can overlap the other calls;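 note: 0% = median of the plate's neutral control wells and 100% = double that signal; a rise in the Bmi1 reporter signal indicates esBAF inhibition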
* marks the source's active call; other numbers are inactive results; ? = inconclusive; . = not tested or not shown.

SMILES	HSF1 inhib	HSF1 activator	MITF TRPM1 HTS	Wnt bcat act	esBAF inh
O=C(C[C@H]1CC[C@@H]2[C@H](COC[C@@H](O)CN2C(=O)Nc2cccc(Cl)c2)O1)NCC1CCCCC1	.	.	.	.	9
CSc1cccc(NC(=O)/C=C/c2ccccc2)c1	27	74*	.	28	62*
O=C(CCl)N=c1sccn1Cc1cccc2ccccc12	-9	-17	-50	-2	.
CO[C@H]1CN(C)C(=O)c2ccc(NC(=O)C3CCOCC3)cc2OC[C@H](C)N(C(=O)c2ccccc2)C[C@H]1C	.	.	.	.	1
O=C(Nc1ccccc1F)N[C@@H]1CC[C@@H](CCNC(=O)C2CCC2)O[C@@H]1CO	.	.	.	.	0
COc1cc(C)ccc1OCC(=O)NC1CCCCCC1	.	.	?	-1	69*
COCC(=O)NC[C@@H]1[C@@H](c2ccc(C3=CCCC3)cc2)[C@@H](CO)N1C(=O)C1CC1	.	.	.	.	-3
Cc1ccnc(NC(=O)c2ccc(Cl)c(S(=O)(=O)N3CCCCC3)c2)c1	.	.	32	21	57*
CC(C)CC#Cc1ccc2c(c1)O[C@@H](CN(C)C(=O)Cc1ccccn1)[C@H](C)CN([C@@H](C)CO)S2(=O)=O	.	.	.	.	3
c1ccc(C[n+]2c(-c3ccccc3)csc2Nc2ccccc2)cc1	1	21	4	1	.
COc1ccc(C2CC(c3ccccc3)=NN2C(=O)c2cccs2)cc1 (stereo unspecified)	51	71*	33	.	47*
CC(C)(C)C(CN1CCCC1)OC(=O)c1ccccc1 (stereo unspecified)	-80*	-84	-4	1	-2
CCN1CCCC1CNC(=O)c1cc(COc2ccc(C)c(C)c2)on1 (stereo unspecified)	10	24	79	7	45*
Cc1nc2c(-c3ccc(F)cc3)cnn2c(N)c1-c1ccccc1	-81*	-83	6	-11	-53
COc1ccc(N2C(=O)c3cccc4c(N(C)CCO)ccc(c34)C2=O)cc1	-18	-35	.	3	43*
COc1ccc2nc(SCC(C)=O)c(C#N)cc2c1	37	84*	-16	?	9
Cc1ccc(C(=O)COC(=O)c2ccc(Cl)c(N)c2)s1	.	.	38	30	92*
CCC(=O)N(C)C[C@@H]1Oc2ncc(C#Cc3ccccc3)cc2C(=O)N([C@H](C)CO)C[C@H]1C	.	.	.	.	1
CCC(CC)c1nnc(NC(=O)c2cc(-c3ccccc3)nc3ccccc23)s1	1	-8	-4	.	.
CC(C)CNc1nnnc2c1sc1nc(N3CCOCC3)c3c(c12)CCCC3	-6	15	8	0	.
CCn1cc(C2=NC(C(C)C)CO2)c2ccccc21 (stereo unspecified)	-7	-13	-1	6	2
Nc1nn2cc(-c3ccc(Br)cc3)nc2c2ccccc12	15	27	55	44*	?
COC(=O)c1cc(C)nc(Nc2nc(C(N)Cc3ccc(Cl)cc3)cs2)n1 (stereo unspecified)	.	.	.	641*	1
CCOc1ccccc1N1CCN(CC(=O)NC(C)c2ccccc2)CC1 (stereo unspecified)	-61*	-67	.	-2	-1
Cc1[nH]c2ccccc2c1C(=O)/C=C/c1ccccc1	39	70*	23	-2	84*
SMILES	HSF1 inhib	HSF1 activator	MITF TRPM1 HTS	Wnt bcat act	esBAF inh
CN(c1cccc(NC(=O)COc2ccc(Cl)cc2Cl)c1)S(C)(=O)=O	11	15	.	37*	38
Cc1ccc2sc(NC(=O)CSc3nc(C)cc(C)c3C#N)nc2c1	-20	-44	52	.	24
COc1ccc(NC(=O)N(C)C[C@@H]2Oc3c(NC(=O)NC(C)C)cccc3C(=O)N([C@H](C)CO)C[C@@H]2C)cc1	.	.	.	.	2
CC(C)N(Cc1ccc(F)cc1)C(=O)c1cc2ccccc2oc1=O	-9	-30	.	7	47*
COC(=O)C[C@H]1C=C[C@@H](NC(=O)c2ccccc2)[C@@H](CO)O1	.	.	.	.	-9
O=[N+]([O-])c1c(NCCCO)cc(Sc2nc3ccccc3s2)c2nonc12	223	272*	-67	.	-2
O=C(N[C@@H]1CC[C@H](CCNS(=O)(=O)c2ccc(F)cc2)O[C@@H]1CO)c1cccnc1	.	.	.	.	1
COc1ccccc1NC(=O)N[C@@H]1CC[C@H](CC(=O)NCc2ccc(Cl)c(Cl)c2)O[C@H]1CO	.	.	.	.	4
CCCCN=Cc1c(C)[nH]n(-c2ccccc2)c1=S	-8	-1	-5	1	.
CNC[C@@H]1Oc2cc(C#CCOC)ccc2S(=O)(=O)N([C@@H](C)CO)C[C@@H]1C	.	.	.	.	-3
Cc1ncsc1C(=O)Nc1nc2c(s1)CCCC2	14	20	7	24	.
C[C@H]1CN([C@@H](C)CO)C(=O)c2cc(N(C)C)ccc2O[C@H]1CN(C)Cc1ccc(Oc2ccccc2)cc1	.	.	.	.	-6
C[C@H]1CCCCO[C@@H](CN(C)Cc2ccncc2)[C@@H](C)CN([C@@H](C)CO)C(=O)c2cc(N(C)C)ccc2O1	.	.	.	.	1
CC=Cc1ccc2n(c1=O)C[C@@H]1[C@@H](CO)[C@H](C(=O)NCC3CC3)[C@H]2N1Cc1ccccc1 (mixture of isomers)	.	.	.	.	-3
CCOC(=O)c1c(C)nc(-c2ccccc2)nc1N	21	46	.	.	50*
CCOC(=O)C1=NN(C(=O)COc2ccccc2)C(O)(c2ccc(Cl)cc2)C1 (stereo unspecified)	71	122*	-8	-2	.
O=C(Nc1ccc(S(=O)(=O)N2CCOCC2)cc1)c1ccc2c(c1)OCO2	-1	-14	15	16	5
CO[C@H]1CN(C)C(=O)c2cc(NS(=O)(=O)c3ccc(F)cc3)ccc2OC[C@@H](C)NC[C@@H]1C	.	.	.	.	1
COc1ccc(S(=O)(=O)N[C@H]2CC[C@@H](CC(=O)NCCc3ccncc3)O[C@H]2CO)cc1	.	.	.	.	-7
O=C(O)c1ccc(-c2nc(-c3ccc(Cl)cc3Cl)cs2)cc1	16	22	?	4	60*
COc1ccc(C(=O)/C(=C/O)N=Nc2ccc(F)cc2)cc1	9	20	16	-2	20
Oc1ccc2ccccc2c1C=Nc1ccc(Cl)cn1	-2	-4	-3	46*	.

Bioassay records from PubChem.
